From PubChem BioAssay AID463173 (ICCB-Longwood Screening Facility, Harvard Medical School, 2010)
The campaign covered roughly 52,000 compounds. About 4,300 (8.3%) were called active. The sample holds actives, similar compounds and a random draw of the others, so the mix is not that of the screen. A number with no mark means an inactive call. Rule as the data show it: active = survival mostly below about 52% (no sharp cut-off); inactive = mostly above about 56%.

system: DeltatarO mutant; test: S. aureus survival, RN4220 and DeltatarO strains – OD600, teichoic acid synthesis inhibitors, primary screen (AID 463173); conditions: S. aureus RN4220 wild type/DeltatarO growth, OD600, 18 h, stronger effect = lower value, screened at 18.75 µg/mL (by protocol)

Row | SMILES | survival
1 | Cc1cc2ncn(S(=O)(=O)c3ccc(S(=O)(=O)NCC4CCCO4)cc3)c2cc1C (stereo not drawn) | 82%
2 | O=C(COc1ccc(Cl)cc1)Nc1ccc(C(=O)OCc2cc(=O)n3ccsc3n2)cc1 | 88%
3 | O=C1CC(c2nc(-c3cccc(Cl)c3)no2)CN1c1ccc2c(c1)OCCO2 (stereo not drawn) | 144%
4 | Cc1ccccc1Cc1c(C)nc2nc(SCC(=O)NCCc3ccc(Cl)cc3)nn2c1C | 67%
5 | Cc1cc(C)cc(NCc2nnc3n2CCCCC3)c1 | 89%
6 | CCOc1ccc(NC(=O)c2ccc3c(SCC(=O)O)c4c(nc3c2)CCC4)cc1 | 90%
7 | Cc1ccc(C(=O)CC2(O)C(=O)N(CCc3ccccc3)c3ccc(Br)cc32)cc1 (stereo not drawn) | 39%
8 | CCCCOc1cccc(C(=O)Nc2ccc3oc(-c4cccnc4)nc3c2)c1 | 46% (active)
9 | COc1ccc(S(=O)(=O)Nc2cccc(-c3ccc(N4CCOCC4)nn3)c2)cc1F | 88%
10 | Cc1cccc(NC(=O)C2CCCN(S(=O)(=O)c3ccc4c(c3)oc(=O)n4C)C2)c1C (stereo not drawn) | 83%
11 | Cc1cccc(NC(=O)CC2Nc3ccccc3NC2=O)c1 (stereo not drawn) | 71%
12 | Cc1ccc(-c2cn3c(n2)sc2cc(C(=O)NCCCN4CCCCCC4)ccc23)cc1 | -4% (active)
13 | Cc1cccc2sc(N(Cc3cccnc3)C(=O)CCS(=O)(=O)c3ccccc3)nc12 | 89%
14 | COC(=O)c1cc(S(=O)(=O)NCC2CCN(Cc3cccc(F)c3)CC2)cn1C | 122%
15 | COC(=O)c1ccc(NC(=O)CCNS(=O)(=O)c2cccc3nsnc23)cc1 | 65%
16 | O=C(/C=C/c1ccco1)NC(=S)Nc1ccccc1O | 100%
17 | COc1cccc(-n2c(=O)c3c(C)c(C)sc3n(CC(=O)NCCc3ccc(OC)c(OC)c3)c2=O)c1 | 94%
18 | COc1ccc(OC)c(C2c3c(oc4ccc(C)cc4c3=O)C(=O)N2CCCN(C)C)c1 (stereo not drawn) | 73%
19 | CCN(C(=O)c1cn(-c2ccc(OC)cc2)c(=O)c2ccccc12)c1cccc(Cl)c1 | 103%
20 | CCc1ccc(Cn2nnc3c(=O)[nH]c(C4CCCN(C(=O)c5cccc(Cl)c5)C4)nc32)cc1 (stereo not drawn) | 74%
21 | CCOc1cc(C(=O)OCc2cc(=O)n3nc(CC)sc3n2)cc(OCC)c1OCC | 87%
22 | Cc1c(NC(=O)c2cc(-c3cccc(Cl)c3)on2)c(=O)n(-c2ccccc2)n1C | 55%

Row | SMILES | survival
23 | Cc1ccccc1CNC(=O)C(=O)NCC(c1ccco1)S(=O)(=O)c1cccs1 (stereo not drawn) | 70%
24 | Cc1ccc(-n2c(=O)c3c(cnn3C)n(CC(=O)Nc3c(C)cccc3C)c2=O)cc1 | 85%
25 | CCN1CCN(Cc2c(O)ccc3c(=O)c(Oc4ccccc4Cl)c(C(F)(F)F)oc23)CC1 | 90%
26 | Cc1ccc(-n2c(=O)c3c(cnn3C)n(CC(=O)Nc3cccc(Cl)c3)c2=O)cc1 | 55% (active)
27 | Cc1cc(C)c(S(=O)(=O)Nc2ccc3oc4c(c3c2)CCCC4)cc1C | 55%
28 | COc1ccc2nc(N(Cc3cccnc3)C(=O)c3ccco3)sc2c1 | 101%
29 | CCOC(=O)C1CCN(C(=O)c2nn(-c3ccc(OC)c(Cl)c3)c(=O)c3c2c2ccccc2n3C)CC1 | 76%
30 | COc1ccc(C(=O)NCc2ccc3c(c2)CCN3C(=O)c2ccc(C)cc2)cc1 | 82%
31 | COc1ccccc1CNC(=O)c1ccc2c(c1)N(Cc1ccc(C)cc1)CCS2 | 83%
32 | COc1ccc(OC)c(NC(=O)c2cc(C3CC3)nc3c2c(C)nn3-c2ccc(C)cc2)c1 | 64%
33 | COc1ccccc1NC(=O)CCS(=O)(=O)c1cc2c3c(c1)CCN3C(=O)CC2 | 99%
34 | CCCCOC(=O)c1ccc(NC(=O)c2cc3c(=O)n4cccc(C)c4nc3s2)cc1 | 66%
35 | CCc1cccc(C)c1NC(=O)C(CC)n1ncn2c(cc3cc(C)ccc32)c1=O (stereo not drawn) | 86%
36 | COc1ccc(-n2c(SCc3nc(-c4ccc(Cl)cc4)no3)nnc2-c2ccncc2)cc1 | 49% (active)
37 | CCOc1ccc(-c2cc(-c3nc(-c4cc(OC)c(OC)c(OC)c4)no3)[nH]n2)cc1Cl | 96%
38 | CCCc1cc(=O)[nH]c(Nc2cccc(Cl)c2Cl)n1 | 68%
39 | CCCn1c2ccccc2c2cnn(CC(=O)NCc3cc(OC)ccc3OC)c(=O)c21 | 122%
40 | Cc1nc(-c2ccccc2)sc1-c1ccc(SCC(=O)Nc2ccc(F)cc2F)nn1 | 19% (active)
41 | Cc1cc2nn(-c3ccc(F)cc3)nc2cc1NC(=O)c1ccc(OC(C)C)cc1 | 64%
42 | COc1cccc(CNC(=O)C2CCCN(S(=O)(=O)c3ccc4c(ccn4C)c3)C2)c1OC (stereo not drawn) | 101%
43 | Cc1cc(-n2ccnc(NCCc3ccc(S(N)(=O)=O)cc3)c2=O)ccc1Br | 94%
44 | Cc1ccc(Nc2nc3nonc3nc2Nc2cccc(C(F)(F)F)c2)cc1Cl | -1% (active)

Row | SMILES | survival
45 | COc1ccc(C2CC(=O)c3c([nH]c(C(=O)OC4CCCC4)c3C)C2)cc1OC (stereo not drawn) | 128%
46 | O=C(NCc1noc2ccccc12)N1CCN(c2ccccc2F)CC1 | 40%
47 | O=C(Oc1ccc(F)cc1)c1nc(SCc2ccc(F)cc2)ncc1Cl | 79%
48 | CCOCCCNC(=O)C1CCCN(Cc2nc(-c3ccc(CC)cc3)oc2C)C1 (stereo not drawn) | 76%
49 | COc1ccc(CN(Cc2ccco2)c2cnc(S(C)(=O)=O)nc2C(=O)Nc2ccc(C)cc2C)cc1 | 48%
50 | CCOc1ccccc1NC(=O)C1CCN(S(=O)(=O)c2c(C)noc2/C=C/c2ccco2)CC1 | 72%
51 | Cc1onc(-c2ccccc2Cl)c1C(=O)Oc1ccccc1F | 76%
52 | CC(=O)N(Cc1cccnc1)c1nc2c(C)c(C)ccc2s1 | 72%
53 | CCN(c1ccccc1)S(=O)(=O)c1ccc(NC(=O)c2nc(SC)ncc2Cl)cc1 | 55%
54 | O=C(NCc1cccnc1)c1nn(-c2ccc(F)cc2)nc1CO | 111%
55 | N#Cc1c(Nc2ccccc2)sc(C(=O)c2cccs2)c1N | 75%
56 | O=C(Nc1ccc(OC(F)(F)F)cc1)C1CCCN(S(=O)(=O)c2cccc3nonc23)C1 (stereo not drawn) | 96%
57 | CCCCNC(=O)Cn1ncc2c(C)n(Cc3cccc(Cl)c3)c(C)c2c1=O | 93%
58 | CCCOc1ccc(CNC(=O)C(NS(=O)(=O)c2cccs2)C(C)C)cc1 (stereo not drawn) | 77%
59 | COc1ccccc1N1CCN(C(CNC(=O)C(=O)NCCCN(C)C)c2cccnc2)CC1 (stereo not drawn) | 61% (active)
60 | O=C(OCc1cc(=O)n2nc(-c3cccs3)sc2n1)c1cccc(F)c1 | 77%
61 | O=C(Nc1ccccc1F)c1ccc(-c2ccccc2)s1 | 81%
62 | CCn1c(C(=O)NCc2ccc(F)cc2)cc2oc3ccccc3c21 | 89%
63 | CCCCN(CCCC)C1=C(C(=O)c2ccccc2)N(CC)S(=O)(=O)c2ccccc21 | 60% (active)
64 | Cc1ccc(N(C)S(=O)(=O)c2nnc(NC(=O)c3ccco3)s2)cc1 | 57%
65 | CS(=O)(=O)c1oc(-c2ccc(F)cc2)nc1S(=O)(=O)c1ccc(Cl)cc1 | -5% (active)
66 | CCS(=O)(=O)c1ncc(N(Cc2ccco2)Cc2sccc2C)c(C(=O)Nc2ccc(C)cc2C)n1 | 53% (active)

Row | SMILES | survival
67 | CCCC(C(=O)NC1CCCC1)N(Cc1ccccc1)C(=O)Cn1nnc(-c2ccc(C)o2)n1 (stereo not drawn) | 66%
68 | Cc1ccccc1CCNC(=O)C1CCN(c2nc3ccccc3nc2C(F)(F)F)CC1 | 72%
69 | COc1ccc(-c2onc(C)c2C)cc1S(=O)(=O)N1CCN(c2cc(C)ccc2C)CC1 | 81%
70 | Cc1ccc(C)c(N2CCN(CCCNC(=O)Nc3ccc(Cl)cc3)CC2)c1 | -5% (active)
71 | CCn1cc(C(=O)NCCc2ccc(Cl)cc2)c(=O)c2cc(S(=O)(=O)N3CCc4ccccc4C3)ccc21 | 54% (active)
72 | CCOC(=O)c1c(-c2ccc(OC)cc2)oc2ccc(OCc3ccc(F)cc3F)cc12 | 38% (active)
73 | CC(C)Oc1ccc(CNC(=O)c2ccc(Cn3c(=O)c4cccn4c4cccnc43)cc2)cc1 | 55%
74 | COc1ccc(NC(=O)c2sc3nc[nH]c(=O)c3c2C)cc1Cl | 99%
75 | COc1ccccc1Nc1nc2ccc(Cl)cc2nc1-n1nc(C)cc1C | 133%
76 | Cc1cccc(N2CCN(C(=O)Cn3nc(C)n4cccc4c3=O)CC2C)c1 (stereo not drawn) | 90%
77 | CCOc1ccc(Nc2oc(/C=C/c3ccc(OC)c(OC)c3)nc2C#N)cc1 | 55% (active)
78 | Cc1ccc2nc(-c3ccc(Cl)c(NC(=O)COc4ccc(C(C)C)cc4)c3)oc2c1 | 42% (active)
79 | CCN(C(=O)Cn1c(=O)n(-c2ccccc2)c(=O)c2ccc(C(=O)NCc3ccc4c(c3)OCO4)cc21)c1cccc(C)c1 | 84%
80 | CNc1nc2ccccc2o1 | 89%
81 | CCCCC(CC)CNC(=O)C1CCC(CNS(=O)(=O)c2cccc3nsnc23)CC1 (stereo not drawn) | 65%
82 | CCOc1ccc(C(=O)Nc2ccc(-c3nc4ccccc4s3)c(C)c2)cc1OCC | 99%
83 | NS(=O)(=O)c1ccc(NC(=O)C2CCCO2)cc1 (stereo not drawn) | 95%
84 | COc1ccc(C2C(C(=O)Nc3ccccc3)=C(C)Nc3c(C(=O)Nc4ccccc4)cnn32)cc1 (stereo not drawn) | 126%
85 | COc1cc(/C=C/c2nc(C#N)c(N3CCCCCC3)o2)cc(OC)c1OC | 85%
86 | Fc1ccc(-n2ncc3c(Nc4cccc(Cl)c4)ncnc32)cc1 | 67%
87 | O=C(NCc1ccccc1)C1CCN(c2ncnc3c2nc2n3CCCCC2)CC1 | 84%
88 | COc1ccc(NC(=O)CCCSc2nc(-c3ccco3)cc(C(F)(F)F)n2)cc1 | 55%
